Data published in PubChem BioAssay AID1850 (Southern Research Specialized Biocontainment Screening …, 2009).
Hit rate of the full screen: of about 310,000 compounds, about 1,000 (0.32%) were called active. No rule for the calls is given here. Not all results are given here. Entries with a potency or affinity are not part of this list.

Assay: PhoP regulon inhibitors, Salmonella typhi PhoP promoter GFP reporter, confirmatory (AID 1850);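 also: 0% = induced wells with vehicle and 100% = uninduced wells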
Details: fluorescence, 4 h, at 50 µM, stronger effect = higher value

SMILES | inhibition
Cc1ccc(-c2c[n+](Cc3cccc(Cl)c3)c3n2CCC3)cc1 | 9.09% (inactive)
Clc1ccc(C[n+]2cc(-c3ccccc3)n3c2CCC3)cc1Cl | -4.76% (inactive)
Cc1ccc(C[n+]2cc(-c3ccc(Cl)cc3)n3c2CCC3)cc1 | 8.21% (inactive)
Clc1ccc(-c2c[n+](Cc3ccc(Br)cc3)c3n2CCCCC3)cc1 | 4.54% (inactive)
COc1ccc(NC(=S)NC(C)C(c2ccccc2)N2CCOCC2)cc1 (configuration not stated) | -8.71% (inactive)
O=C(CNC(=O)Cc1ccc(Cl)cc1)NCC(=O)N1CCCCC1 | -7.52% (inactive)
CCOC(=O)c1c(NS(=O)(=O)c2ccccc2)n(CCCOC)c2nc3ccccc3nc12 | -3.68% (inactive)
CCCCCn1c(NC(=O)c2ccco2)c(S(=O)(=O)c2ccc(C)cc2)c2nc3ccccc3nc21 | -3.82% (inactive)
Nc1c(S(=O)(=O)c2ccccc2)c2nc3ccccc3nc2n1C1CC1 | 0.22% (inactive)
C=CCn1c(NC(=O)c2ccc(Br)o2)c(S(=O)(=O)c2ccccc2)c2nc3ccccc3nc21 | 21.1% (inactive)
CCCCn1c(N)c(S(=O)(=O)c2ccc(C)cc2)c2nc3ccccc3nc21 | -6.91% (inactive)
CC(=O)Nc1c(S(=O)(=O)c2ccccc2)c2nc3ccccc3nc2n1Cc1ccccc1 | -2.36% (inactive)
CCC(=O)Nc1c(C#N)c2nc3ccccc3nc2n1C1CCCCC1 | 0.26% (inactive)
CCCCn1c(NS(=O)(=O)c2ccc(C)cc2)c(C(=O)OCC)c2nc3ccccc3nc21 | -4.9% (inactive)
CCOC(=O)c1c(C(=O)OCC)c(C)n(Cc2cc(OC)c(OC)c(OC)c2)c1C | -2.04% (inactive)
COc1ccc(C(=O)N/N=C/c2c(C)nn(-c3ccccc3)c2OC)cc1 | -1.74% (inactive)
CCn1c(SCC(=O)NCc2ccccc2)nnc1C(CO)NC(=O)c1ccccc1 (configuration not stated) | -10.3% (inactive)
CCC(=O)c1ccc(N2CCN(C(=O)Cc3ccccc3)CC2)c(F)c1 | 18.2% (inactive)
CCOC(=O)c1c(N)nn(C(C)=O)c1-c1ccccc1 | -5.98% (inactive)
Cc1ccccc1OCC(=O)Nc1nnc(COc2ccccc2)s1 | -8.87% (inactive)
CCCCn1c(SCC(=O)Nc2nnc(CC)s2)nc2ccccc2c1=O | -4.64% (inactive)
O=C(N/N=C\c1ccc(Cl)s1)c1ccc(Cn2cccn2)o1 | -13.9% (inactive)
C=C(C)c1cccc(C(C)(C)NC(=O)NCCCN2CCCC2=O)c1 | -0.97% (inactive)

SMILES | inhibition
Cc1noc(C)c1CSCC(=O)N1CCN(c2ccc([N+](=O)[O-])cc2)CC1 | 2.46% (inactive)
CCCCn1c(NC(=O)c2ccc(Br)o2)c(S(=O)(=O)c2ccccc2)c2nc3ccccc3nc21 | -28% (inactive)
Cc1ccc(S(=O)(=O)c2c(N)n(CCCO)c3nc4ccccc4nc23)cc1 | 0.68% (inactive)
O=[N+]([O-])c1ccc(/C=[N+](\[O-])[C@@H]2CCCC[C@@H]2/[N+]([O-])=C/c2ccc([N+](=O)[O-])o2)o1 | 7.15% (inactive)
CCc1ccc(C(=O)/C=C/c2ccc([N+](=O)[O-])o2)cc1 | -7.72% (inactive)
O=c1oc2cc(S(=O)(=O)NCCCO)ccc2c2ccc(S(=O)(=O)NCCCO)cc12 | 0.32% (inactive)
O=C(Nc1ccccc1)c1cc2ccccc2o1 | 21.6% (inactive)
Cc1cccc(NC(=O)c2cc3ccccc3o2)c1 | -8.7% (inactive)
COc1ccc(Nc2cc(Nc3cc(OC)c(OC)c(OC)c3)ncn2)cc1 | 10.6% (inactive)
Cc1ccc(NC(=O)CS(=O)CC(=O)Nc2ccc(N3CCOCC3)cc2)cc1Cl (configuration not stated) | 12.6% (inactive)
CC(C(=O)c1ccc(-c2ccccc2)cc1)[n+]1cccc(C(N)=O)c1 (configuration not stated) | 5.49% (inactive)
CC(C(=O)c1ccc(Br)cc1)[n+]1cccc(NC(=O)c2ccccc2)c1 (configuration not stated) | 4.99% (inactive)
CC(=O)C1=C(C)OC(N)=C(C#N)C1c1cccnc1 (configuration not stated) | -13.9% (inactive)
CCOC(=O)C1=C(c2ccccc2)OC(N)=C(C#N)C1c1cccnc1 (configuration not stated) | 9.75% (inactive)
CCC(C)(C)n1nnnc1C(c1cc2cc(C)cc(C)c2[nH]c1=O)N1CCN(C(=O)c2ccco2)CC1 (configuration not stated) | 8.8% (inactive)
COc1ccccc1C1/C(=C(\O)c2ccc3c(c2)OCCO3)C(=O)C(=O)N1CCCn1ccnc1 (configuration not stated) | 5.32% (inactive)
CCOC(=O)N1CCN(Cc2ccccc2Cl)CC1 | -4.15% (inactive)
O=c1c(CN2CCN(c3ccccn3)CC2)coc2ccccc12 | -1.82% (inactive)
CCOC(=O)N1CCN(Cc2ccc(O)c3ncccc23)CC1 | 1.82% (inactive)
O=c1oc2ccccc2c(O)c1Cc1cc(Cl)c2cccnc2c1O | 10.9% (inactive)
COCc1cc(CN2CCN(C)CC2)c(O)c2ncccc12 | 4.48% (inactive)
CN1CCN(Cc2cc(Cl)c3cccnc3c2OC(=O)c2cccs2)CC1 | -8.42% (inactive)
COc1ccc2nc(N(CCN(C)C)C(=O)c3ccc(C(=O)c4ccccc4)cc3)sc2c1 | -16% (inactive)

SMILES | inhibition
Cc1ccccc1CSCC(Nc1ccc(C(=O)O)cc1[N+](=O)[O-])C(=O)O (configuration not stated) | -0.8% (inactive)
CCc1nnc(NS(=O)(=O)c2ccc(N3C(=O)C4CC=C(Cl)CC4C3=O)cc2)s1 (configuration not stated) | 5.39% (inactive)
c1ccc(CNc2nc3ccccc3[nH]2)cc1 | -2.74% (inactive)
COc1ccc2nc(NCc3ccccc3)[nH]c2c1 | 18.6% (inactive)
Cc1cc([N+](=O)[O-])nn1CC(=O)N1CCOCC1 | 12.6% (inactive)
c1ccc(-c2cc(-c3ccccc3)[n+](-c3ccccc3)c(-c3ccccc3)c2)cc1 | 19.1% (inactive)
Fc1ccc(C[n+]2c(-c3ccccc3)cc(-c3ccccc3)cc2-c2ccccc2)cc1 | 11.1% (inactive)
Clc1ccc(C[n+]2c(-c3ccccc3)cc(-c3ccccc3)cc2-c2ccccc2)cc1 | 16.5% (inactive)
Cc1ccc(-c2cc(-c3ccccc3)cc(-c3ccccc3)[n+]2-c2ccccc2)cc1 | 20.6% (inactive)
CCC1CCCCN1C(=O)c1cc(COc2ccc(-n3cncn3)cc2)on1 (configuration not stated) | -7.8% (inactive)
CN(c1ccccc1C(=O)Nc1ccc(S(=O)(=O)N2CCCC2)cc1)S(C)(=O)=O | 9.12% (inactive)
Cc1ccsc1/C=C(\C#N)C(=O)NCc1cccnc1 | -18.9% (inactive)
CCOc1ccccc1NC(=O)c1oc2ccccc2c1NC(=O)C1CCCO1 (configuration not stated) | 0.28% (inactive)
CCOC(=O)C1(Cc2cccc(F)c2)CCN(CC(O)CO)CC1 (configuration not stated) | 1.5% (inactive)
CCOC(=O)C1CCN(Cc2cc(C(C)(C)C)c(O)c(C(C)(C)C)c2)CC1 | -7.6% (inactive)
COc1ccc(/C=N/NC(=O)c2[nH]ncc2Br)c(OC)c1 | 4.69% (inactive)
COc1ccc(OC)c(/C=N/NC(=O)c2[nH]ncc2Br)c1 | -1.03% (inactive)
CC(=O)c1ccc(NC(=S)NCc2ccc(Cl)cc2Cl)cc1 | -6.96% (inactive)
CCn1c(=S)sc2c(=O)n(CC(=O)Nc3ccc(Cl)cc3)c(C)nc21 | 1.24% (inactive)
O=C(CN1CC[n+]2c(-c3cccs3)csc21)c1ccc(Br)cc1 | -5.14% (inactive)
O=C(CN1CC[n+]2c(-c3ccccc3)csc21)c1ccc(Br)cc1 | 7.36% (inactive)
C/C(=N/Oc1nc(C)cc(C)n1)c1ccccc1 | -15.4% (inactive)
Cc1c(C)[n+](=O)c(-c2ccc(Br)cc2)c(C)n1[O-] | 4.2% (inactive)

SMILES | inhibition
CC[n+]1c(/C=C/c2ccc(N(C)C)cc2)ccc2ccccc21 | 1.34% (inactive)
Cc1cc(/C=N/O)c(C)n1-c1ccccc1 | -9.52% (inactive)
C[n+]1c(/C=C/c2ccc(O)cc2)ccc2ccccc21 | 10.8% (inactive)
Cc1cc(/C=C2\SC(=O)NC2=O)c(C)n1-c1ccc(N(C)C)cc1 | -4.88% (inactive)
CC1(C)CC(=O)C(C(=O)Cc2ccccc2[N+](=O)[O-])C(=O)C1 | 2.13% (inactive)
COc1ccc(Nc2nc(N)c3ccccc3n2)c(OC)c1 | 4.67% (inactive)
Nc1nc(Nc2ccc(Cl)cc2)n[nH]1 | 1.12% (inactive)
COc1cc2nc(Nc3ccc(C)c(C)c3)nc(N)c2cc1OC | -4.96% (inactive)
CCOc1ccc(Nc2ncnc(N)n2)cc1 | 20.7% (inactive)
CCOc1ccc(Nc2nc(N)c([N+](=O)[O-])c(NCc3ccccc3)n2)cc1 | -9.51% (inactive)
COc1ccc(Nc2nc(C)c3ccccc3n2)cc1 | 1.01% (inactive)
COc1cc2nc(Nc3ccc(C)c(Cl)c3)nc(N)c2cc1OC | 5.86% (inactive)
COc1ccc(Cl)cc1Nc1nc(N)c2ccccc2n1 | 2.43% (inactive)
CCOC(=O)CSc1nnc2n1C(C)(C)Cc1ccccc1-2 | 11.2% (inactive)
Cc1cc2n(n1)C(c1ccco1)Nc1ccccc1-2 (configuration not stated) | -1.68% (inactive)
COc1cc2ncnc(NCc3ccc(C)o3)c2cc1OC | 1.27% (inactive)
CCOC(=O)N/N=C/c1ccccc1OCc1ccc(Cl)cc1 | 2.12% (inactive)
O=c1[nH]c(C2CCCN(S(=O)(=O)c3ccccc3F)C2)nc2c1nnn2Cc1ccccc1Cl (configuration not stated) | 0.52% (inactive)
CCN(CC)CC(=O)Nn1c(C)nc2c(ncn2-c2ccccc2)c1=O | 2.92% (inactive)
CCCN(CCC)CC(=O)NCC1(c2ccccc2)CCOCC1 | 5.98% (inactive)
CCOc1ccccc1NC(=O)c1cc(-c2cc(OC)c(OC)c(OC)c2)nc2ccccc12 | 6.2% (inactive)
CC(=O)Nc1ccc(NC(=O)[C@H](C)NC(=O)c2ccco2)cc1 | 2.64% (inactive)
CCOC(=O)c1oc2ccccc2c1COC(=O)CNC(=O)c1ccccc1OC | -8.98% (inactive)
